Data as given in PubChem BioAssay (NCI).
Compounds without any hit were thinned out: in the full panel of roughly 83,000, 20% have a hit.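 Treatment: one concentration, 48 hours, 96-well format. Scoring: percent growth, with anything below 10 considered active.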 A number with no mark means an inactive call. Active and inactive are the calls of the source.

Tests used:
Assay in all cases: NCI-60 one-dose screen, 48 h (100 = growth as untreated, 0 = no growth, -100 = all killed)
Details in all cases: 10 µM unless noted
[1] = tested on: NCI-H23 lung
[2] = tested on: NCI-H226 lung
[3] = tested on: NCI-H322M lung
[4] = tested on: HOP-62 NSCLC
[5] = tested on: NCI-H460 lung
[6] = tested on: HOP-92 NSCLC
[7] = tested on: NCI-H522 lung
[8] = tested on: A549/ATCC NSCLC
[9] = tested on: 786-0 renal
[10] = tested on: COLO 205 colon

| SMILES | growth [1] | growth [2] | growth [3] | growth [4] | growth [5] | growth [6] | growth [7] | growth [8] | growth [9] | growth [10] |
| --- | --- | --- | --- | --- | --- | --- | --- | --- | --- | --- |
| CC(C)(C)c1nn(-c2ccccc2)c2c1COCN2Cc1ccc(Cl)cc1 | 84.7% | 87.5% | 101% | 93% | 81.1% | 83.1% | 4.77% (active) | 115% | 90% | 101% |
| Cc1c(O)c(=O)ccn1-c1nc2ccccc2s1 | 102% | 92.5% | 88% | 87.3% | 99.3% | 98.4% | 75.4% | 92.5% | 84.6% | 96.4% |
| Nc1c(C(=O)Nc2ccccn2)sc2nc3c(cc12)C(=O)CCC3 | 46.1% | 74.7% | 43.6% | 40.6% | 6.33% (active) | 87.3% | 12% | 18% | 35.4% | 7.57% (active) |
| CNC(=O)c1cc(Oc2ccc3c(c2)sc2nc(-c4ccc(NC(C)=O)cc4)cn23)ccn1 | 60.1% | 72.3% | 69.6% | 41.5% | 49.8% | 35.3% | 28.4% | 59.6% | 33.8% | 47% |
| Cc1cc(O)cc(O)c1N=NC1=NCCS1 | 98% | 117% | 97.8% | 95.7% | 115% | 109% | 90.3% | 101% | 96.6% | 100% |
| COc1ccc2c(c1)C1(C(=O)N2)C(C#N)=C(c2ccccc2)Nc2c1c(-c1ccccc1)nn2-c1ccccc1 (stereo not given) | 51.1% | 101% | 60.4% | 66.9% | -26.1% (active) | 55.6% | 85.9% | 36.3% | 62.4% | 60.1% |
| c1ccc(Sc2ncccn2)nc1 | 93% | 92.2% | 111% | 100% | 103% | 89% | 91.6% | 103% | 103% | 116% |
| CCN1CCN(c2ccc(NC(=O)Nc3nc4ccc(-c5ccccc5OC)cc4s3)cc2)CC1 | -16.8% (active) | 56.6% | -86% (active) | -66.2% (active) | -64.4% (active) | 2.16% (active) | -78.1% (active) | -77.1% (active) | -80.7% (active) | -73.2% (active) |
| CN1CC=C(c2cc(NC(=O)Nc3ccc(Oc4ccnc(NC(=O)C5CC5)c4)c(F)c3)cc(C(F)(F)F)c2)CC1 | -14.8% (active) | 4.49% (active) | 7.64% (active) | -13.2% (active) | -5.88% (active) | -17% (active) | -49.8% (active) | -6.76% (active) | -6.75% (active) | -26.2% (active) |
| CCCCCCN1C(=O)CN=C1Nc1ccc2cc3ccc(NC4=NCC(=O)N4CCCCCC)cc3nc2c1 | 64.8% | 81.7% | 79.7% | 82.4% | 57.5% | 82.9% | -9.83% (active) | 74.5% | 36.1% | 40.3% |
| C=C1C(=O)O[C@H]2[C@H]1CC/C(COC(=O)c1cc3ccccc3o1)=C\CC[C@@]1(C)O[C@@H]21 | 32.8% | 45.6% | 78.1% | 42.7% | 42.2% | -52.7% (active) | -58.2% (active) | 51.4% | -19.1% (active) | -65.6% (active) |
| CSc1cccc(NC(=O)Nc2nc3c(C)cccc3s2)c1 | 90.2% | 83.2% | 102% | 87.4% | 97.6% | 86.6% | 77.6% | 95.1% | 96.2% | 120% |
| O=C1CC(c2ccc(O)c(O)c2)Oc2cc(O)c([C@@H]3O[C@H](CO)[C@@H](O)[C@H](O)[C@H]3O)c(O)c21 (stereo not given in full) | 106% | 98.9% | 113% | 105% | 99.1% | 113% | 100% | 94.8% | 99.5% | 108% |
